Consider 40 molecules from PubChem BioAssay (Tox21).

Records with an inconclusive call do not appear. A number with no mark means an inactive call. Activity calls are given as the source filed them. Calls follow the shape of the dose curve; as a rule, active = well fitted activation curve with a large enough effect in the repeat runs; inconclusive = weak or mixed curves; inactive = no such curve, though single readings can be large or run the other way.
% is scaled to controls: 0 for no effect and ±100 for the full control effect; potency is read from the fitted curve at half-maximal effect.

The assay in a line: qHTS assay for small molecules that induce genotoxicity in human embryonic kidney cells expressing luciferase-tagged ATAD5 (AID 651632). Also: nearly all actives have a fitted effect of over 15% in size. To be noted: HEK293T ATAD5-luciferase induction, 16 h; series mostly up to 83.3 µM; activation: at the top concentration. The source says: U.S. Tox21 Program National Center for Advancing Translational Sciences [NCATS] NIH Chemical Genomics Center [NCGC] U.S. Environmental Protection Agency [EPA] National Institutes of Environmental Health Sciences [NIEHS] National Toxicology Program [NTP] U.S. Food and Drug Administration [FDA] Tox21 Assay Overview: As cancer cells divide rapidly and during every cell division they need to duplicate their genome by DNA replication. The failure to do so results in the cancer cell death. Based on this concept, many chemotherapeutic agents were developed but have limitations such as low efficacy and severe side effects etc. A new cell based assay was developed to find the compounds that effectively block DNA replication either by directly damaging DNA or by inhibiting other cellular mechanisms. Enhanced Level of Genome Instability Gene 1 (ELG1; human ATAD5) protein levels increase in response to various types of DNA damage. Using a luciferase reporter-gene tagged with ATAD5, a cell-based assay [developed by Kyungjae Myung, NHGRI, NIH] was used to measure the induction of ATAD5 in human embryonic kidney cells (HEK293T). So, increase in luciferase activity can be used to identify the compounds that cause genetic stress.
Tox21 Assay Protocol Summary: For genotoxicity screening, 2,000 cells in 5 uL/well were dispensed into white, solid-bottom 1536-well plates using a Multidrop Combi (Thermo Scientific) dispenser. Following transfer of 23 nL compound or DMSO vehicle by a pin tool, the plates were incubated 16 hr at 37C and 5% CO2. 5 ul Amplite (AAT Bioquest, Inc.) was then added to each plate and following 30 min incubation at room temperature, luciferase activity was quantified on a ViewLux CCD-based plate reader.
Background: qHTS replaces the single test concentration by a dilution series.
Consider `OCC(c1ccc(Cl)cc1)c1ccc(Cl)cc1`, for which the “activation” value is -3.19%.

`N#CC1(N2CCCCC2)CCCCC1`: the “activation” value is 1.68%.

For the molecule `Clc1ccccc1-c1ccccc1Cl`, the “activation” value is 1.11% [at 95.3 µM].

In the case of `CN[C@@H](C)Cc1ccccc1`, the “activation” value is 3.64%.

On to `O=C(O)CCCO`, for which the “activation” value is 3.72% [at 95.3 µM].

Turning to `CCOc1ccc2c3c1O[C@H]1[C@@H](O)C=C[C@H]4[C@@H](C2)N(C)CC[C@@]341`, the “activation” value was -4.78%.

For the molecule `CCC1(c2ccccc2)C(=O)NC(=O)N(C(=O)c2ccccc2)C1=O` (stereo not given), the “activation” value is -4.47%.

On to `C=CC[C@]1(O)CC[C@H]2[C@@H]3CCC4=CCCC[C@@H]4[C@H]3CC[C@@]21C`, for which the “activation” value is 3.19%.

Regarding `Cc1nnc2n1-c1sc(CCc3ccc(CC(C)C)cc3)cc1C(c1ccccc1Cl)=NC2C` (stereo not given), the “activation” value is -6.88%.

With `O=C1OC2(c3cc(Br)c(O)cc3Oc3c2cc(Br)c(O)[c]3[Hg])c2ccccc21` (stereo not given), the “activation” value is 3.48% [at 39.1 µM].

For `N#CC(C#N)=Cc1cc(O)c(O)c(O)c1`, the “activation” value was 0.876%.

As for `CN(C)[C@H](Cc1ccccc1)c1ccccc1`, the “activation” value was -1.84%.

`CC(N)Cc1ccc(O)cc1` (stereo not given): the “activation” value is 2.12%.

`C[C@@H](CO)NC(=O)[C@@H]1C=C2c3cccc4[nH]cc(c34)C[C@H]2N(C)C1`: the “activation” value was -7.76%.

In the case of `C1CN(P2(N3CC3)=NP(N3CC3)(N3CC3)=NP(N3CC3)(N3CC3)=N2)CCO1` (stereo not given), the “activation” value was -2.05%.

Take `CO[C@H]1[C@@H](O)C[C@H](O[C@H]2[C@@H](O)C[C@H](O[C@H]3[C@@H](O)C[C@H](O[C@H]4CC[C@@]5(C)[C@H](CC[C@@H]6[C@@H]5C[C@@H](O)[C@]5(C)[C@@H](C7=CC(=O)OC7)CC[C@]65O)C4)O[C@@H]3C)O[C@@H]2C)O[C@@H]1C`: the “activation” value was -16.4%.

Turning to `C[C@]12CC[C@@H]3c4ccc(OC(=O)N(CCCl)CCCl)cc4CC[C@H]3[C@@H]1CC[C@@H]2OP(=O)(O)O`, the Potency entry was “inactive”.

As for `C#CC(C)(O)CC` (stereo not given), the “activation” value was -2.07%.

`CCC1(CC)C(=O)NC(=O)N(C)C1=O`: the “activation” value is -3.26%.

Turning to `NCC(O)c1cccc(O)c1` (stereo not given), the “activation” value is -3.36%.

As to `CN1CSC(=S)N(C)C1`, the Potency entry is “inactive”.

Regarding `C[C@]12CCC(=O)C=C1C=C[C@@H]1[C@@H]2CC[C@@]2(C)[C@H]1CC[C@@]2(O)CCC(=O)O`, the “activation” value is 3.42% [at 39.1 µM].

With `CNC(C)CC1CCCCC1` (stereo not given), the “activation” value is 1.54%.

Regarding `CCNC1(c2cccs2)CCCCC1=O` (stereo not given), the “activation” value was -2.5% [at 39.1 µM].

In the case of `C[C@]12CC[C@H]3[C@@H](CCC4=C(O)C(=O)CC[C@@H]43)[C@@H]1CC[C@@H]2OC(=O)CCC1CCCC1`, the “activation” value is 4.53%.

As to `c1csc(C2(N3CCCCC3)CCCCC2)c1`, the “activation” value is 2.14%.

Regarding `C[C@]12CC[C@H]3[C@@H](CCC4=C(Cl)C(=O)CC[C@@]43C)[C@@H]1CC[C@@H]2O`, the “activation” value was -6.68%.

In the case of `CNC(C)Cc1ccccc1` (stereo not given), the “activation” value was 3.6%.

`Cc1ccc(N(SC(F)(Cl)Cl)S(=O)(=O)N(C)C)cc1`: the “activation” value was -7.5%.

As for `CC(N)Cc1ccc2c(c1)OCO2` (stereo not given), the “activation” value was -3.46%.

`CCc1cc(OC)c(C[C@@H](C)N)cc1OC`: the “activation” value was 0.609% [at 95.3 µM].

Take `CCCCNCC(O)c1ccc(O)cc1` (stereo not given): the “activation” value is 3.35%.

Turning to `O=C1CN(O)C(c2ccccc2)=c2cc(Cl)ccc2=N1`, the “activation” value is 1.79%.

`CCOC(=O)C1(c2ccccc2)CCCN(C)CC1` (stereo not given): the “activation” value was 3.07%.

For `C[C@@H]1[C@@H]2Cc3ccc(O)cc3[C@@]1(C)CCN2CC1CC1`, the “activation” value was 1.26%.

Regarding `CCOC(=O)C(O)(c1ccc(Cl)cc1)c1ccc(Cl)cc1`, the Potency entry is “inactive”.

In the case of `C[C@]12N[C@H](Cc3ccccc31)c1ccccc12`, the Potency entry is “inactive”.

On to `CN[C@]1(c2ccccc2Cl)CCCCC1=O`, for which the “activation” value is 2.56%.

On to `O=C1C=C2C=C[C@@H]3C[C@@]2(O1)[C@H]1CCCCN31`, for which the Potency is 6.68 µM (active).

Take `C[C@@H]1[C@@H]2Cc3ccc(O)cc3[C@@]1(C)CCN2CCc1ccccc1`: the “activation” value was -2.59%.
